Consider 30 compounds from ChEMBL document CHEMBL5606460, “ASAP - DENV-2 NS2B-NS3 protease fluorescence single point” (2024).

For orientation: inhibition means the change of the read-out against control, counted positive when it falls.

The whole screen tested about 2,000 compounds, of which about 110 (5.5%) showed an effect of 50% or more. For the sample, strong results were picked, then their nearest neighbours and some compounds at random.

In this experiment the target is Genome polyprotein (dengue virus type 2) (UniProt P29990).
Where [1] appears, read: Thailand/16681/1984, Concentration 25.0 uM, Number of replicates 1.0.

Take `CC(C)(CO)NC(=O)c1cc(Cl)cc(NS(=O)(=O)c2ccccc2)c1`: the inhibition runs as follows: (Thailand/16681/1984, Concentration 49.5 uM, Number of replicates 2.0, Standard deviation 0.43077113751226487 %) -5.72%; (Thailand/16681/1984, Concentration 99.01 uM, Number of replicates 2.0, Standard deviation 0.028975789763845603 %) -4.57%; (Thailand/16681/1984, Concentration 198.0 uM, Number of replicates 2.0, Standard deviation 1.4999717780869397 %) -2.99%.
As to `O=Cc1ccc(N2CCC(C(=O)NCc3cc(C(F)(F)F)ccc3C(F)(F)F)CC2)cc1`, under setting [1], the inhibition came out at 1.04%.
`Cn1cnc2[nH]c(C(=O)N3CC[C@H](c4c[nH]c5ccccc45)C3)cc21`: the inhibition is, setting by setting: (Thailand/16681/1984, Concentration 49.5 uM, Number of replicates 2.0, Standard deviation 2.003876801484884 %) -2.49%; (Thailand/16681/1984, Concentration 99.01 uM, Number of replicates 2.0, Standard deviation 1.2772748269322285 %) -1.94%; (Thailand/16681/1984, Concentration 198.0 uM, Number of replicates 2.0, Standard deviation 1.685869304282425 %) -0.105%.
Consider `O=Cc1ccc(N2CCC(C(=O)Nc3cc(Cl)c(F)c(Cl)c3)CC2)cc1`, for which the inhibition under setting [1] came out at 13.1%.
Same read-out and setting: with `O=Cc1ccc(N2CCC(C(=O)Nc3c(Cl)cc(Cl)cc3Br)CC2)cc1` the figure was 13.4%; with `O=Cc1ccc(N2CCC(C(=O)Nc3ccc(O)cc3[N+](=O)[O-])CC2)cc1`, 24.5%.
Take `O=Cc1ccc(N2CCC(C(=O)Nc3ccc(Cl)c(Cl)c3)CC2)cc1`: the inhibition under setting [1] turned out to be 11.8%.
For the compound `O=Cc1ccc(N2CCC(C(=O)Nc3cc(Cl)cc([N+](=O)[O-])c3O)CC2)cc1`, the inhibition under setting [1] came out at 90.5%.
As for `O=Cc1ccc(N2CCC(C(=O)Nc3ccc([N+](=O)[O-])cc3Cl)CC2)cc1`, under setting [1], the inhibition is 23.5%.
Take `O=Cc1ccc(N2CCC(C(=O)Nc3cc(Cl)c(O)c(Cl)c3)CC2)cc1`: under setting [1], the inhibition is 100%.
Still for that read-out and setting: with `O=Cc1ccc(N2CCC(C(=O)Nc3cc(Cl)ccc3Br)CC2)cc1` the figure was 13.8%; with `O=Cc1ccc(N2CCC(C(=O)Nc3cc(Cl)cc(Cl)c3O)CC2)cc1`, 98.2%.
For `c1cnc2c(C3CCN(Cc4cnn5ccccc45)CC3)c[nH]c2c1`, the inhibition is, setting by setting: (Thailand/16681/1984, Concentration 49.5 uM, Number of replicates 2.0, Standard deviation 1.316281988110152 %) -4.72%; (Thailand/16681/1984, Concentration 99.01 uM, Number of replicates 2.0, Standard deviation 2.2605015442223797 %) -3.44%; (Thailand/16681/1984, Concentration 198.0 uM, Number of replicates 2.0, Standard deviation 0.9691516929362414 %) -2.08%.
Turning to `O=Cc1ccc(N2CCC(C(=O)N3CCN(C(=O)Cc4ccccc4)CC3)CC2)cc1`, the inhibition under setting [1] is 12.3%.
In the case of `CN(C)C1(CNC(=O)C2CCN(c3ccc(C=O)cc3)CC2)CCOCC1`, under setting [1], the inhibition came to 12.1%.
`NCc1ncc(C(=O)Nc2ccccc2N2CCC(CO)CC2)c(C(F)(F)F)n1`: the inhibition runs as follows: (Thailand/16681/1984, Concentration 49.5 uM, Number of replicates 2.0, Standard deviation 1.1543273279104322 %) 2.58%; (Thailand/16681/1984, Concentration 99.01 uM, Number of replicates 2.0, Standard deviation 0.2964400275887672 %) 4.99%; (Thailand/16681/1984, Concentration 198.0 uM, Number of replicates 2.0, Standard deviation 0.14686490832106133 %) 6.91%.
On to `NCc1cccc(NC(=O)[C@H]2CN(C(=O)OCc3ccccc3)CC23CCOCC3)c1`, for which the inhibition (Thailand/16681/1984, Concentration 49.5 uM, Number of replicates 2.0, Standard deviation 3.4820905640560142 %) was -2.83%; the inhibition (Thailand/16681/1984, Concentration 99.01 uM, Number of replicates 2.0, Standard deviation 3.010767204046265 %) is -1.08%; the inhibition (Thailand/16681/1984, Concentration 198.0 uM, Number of replicates 2.0, Standard deviation 2.6769829613344203 %) is -0.776%.
In the case of `O=Cc1ccc(N2CCC(C(=O)Nc3ccc(OC(F)(F)F)cc3Cl)CC2)cc1`, the inhibition under setting [1] was determined as 13.6%.
On to `COc1cc(COc2cncnc2)nc(N2CCNCC2)n1`, for which the inhibition by setting is: (Thailand/16681/1984, Concentration 49.5 uM, Number of replicates 2.0, Standard deviation 3.306986633712837 %) -2.35%; (Thailand/16681/1984, Concentration 99.01 uM, Number of replicates 2.0, Standard deviation 2.7720530174645646 %) -0.505%; (Thailand/16681/1984, Concentration 198.0 uM, Number of replicates 2.0, Standard deviation 2.4477408574870583 %) 0.524%.
As to `O=C(NCc1c[nH]nn1)c1cc(Cl)ccc1NS(=O)(=O)c1ccc(Oc2ccccc2Cl)cc1`, the inhibition reads like this: (Thailand/16681/1984, Concentration 49.5 uM, Number of replicates 2.0, Standard deviation 0.023138282657692737 %) 75.2%; (Thailand/16681/1984, Concentration 99.01 uM, Number of replicates 2.0, Standard deviation 0.008898717007196123 %) 63.2%; (Thailand/16681/1984, Concentration 198.0 uM, Number of replicates 2.0, Standard deviation 0.06140627240643217 %) 36.5%.
Turning to `Cc1ccc(CNC(=O)c2cc(Cl)ccc2NS(=O)(=O)c2ccc(Oc3ccccc3Cl)cc2)s1`, the inhibition runs as follows: (Thailand/16681/1984, Concentration 49.5 uM, Number of replicates 2.0, Standard deviation 0.032039697063193553 %) 83.2%; (Thailand/16681/1984, Concentration 99.01 uM, Number of replicates 2.0, Standard deviation 0.20602188771616411 %) 78.6%; (Thailand/16681/1984, Concentration 198.0 uM, Number of replicates 2.0, Standard deviation 0.539307027447943 %) 69.5%.
Turning to `O=C(NCc1cocn1)c1cc(Cl)ccc1NS(=O)(=O)c1ccc(Oc2ccccc2Cl)cc1`, the inhibition reads like this: (Thailand/16681/1984, Concentration 49.5 uM, Number of replicates 2.0, Standard deviation 0.2927162692291327 %) 78.5%; (Thailand/16681/1984, Concentration 99.01 uM, Number of replicates 2.0, Standard deviation 0.11144031356026086 %) 70.2%; (Thailand/16681/1984, Concentration 198.0 uM, Number of replicates 2.0, Standard deviation 0.4940824474713894 %) 60.8%.
As for `COc1cccc(Cn2cc(C3CCNCC3)c(C)n2)n1`, the inhibition is, setting by setting: (Thailand/16681/1984, Concentration 49.5 uM, Number of replicates 2.0, Standard deviation 0.5897033629115713 %) -3.33%; (Thailand/16681/1984, Concentration 99.01 uM, Number of replicates 2.0, Standard deviation 0.7206939136220955 %) -3.64%; (Thailand/16681/1984, Concentration 198.0 uM, Number of replicates 2.0, Standard deviation 2.0772079346215944 %) -3.79%.
With `CCCCCC(=O)N[C@H](C(=O)N1CCC[C@@H](N)C1)c1ccc(OCc2ccccc2)cc1`, the inhibition runs as follows: (Thailand/16681/1984, Concentration 49.5 uM, Number of replicates 2.0, Standard deviation 1.275572557867722 %) -0.123%; (Thailand/16681/1984, Concentration 99.01 uM, Number of replicates 2.0, Standard deviation 1.3300520589416613 %) 0.674%; (Thailand/16681/1984, Concentration 198.0 uM, Number of replicates 2.0, Standard deviation 1.6287502093065211 %) 2.04%.
Consider `O=Cc1ccc(N2CCC(C(=O)NCCc3cccc4ccccc34)CC2)cc1`, for which the inhibition under setting [1] stood at 11.1%.
Regarding `Cc1cc(CO)c2cccc(Cc3ccccc3C(=O)NCc3c(C)noc3C)c2n1`, the inhibition reads like this: (Thailand/16681/1984, Concentration 49.95 uM, Number of replicates 2.0, Standard deviation 0.3226747127660098 %) -0.757%; (Thailand/16681/1984, Concentration 99.9 uM, Number of replicates 2.0, Standard deviation 0.21847019123152348 %) 0.39%.
For `COc1ccc(F)c(-c2nn(C)cc2NC(=O)c2ccccc2C(F)(F)F)c1`, the inhibition by setting is: (Thailand/16681/1984, Concentration 49.5 uM, Number of replicates 2.0, Standard deviation 3.583319549695768 %) -2.64%; (Thailand/16681/1984, Concentration 99.01 uM, Number of replicates 2.0, Standard deviation 4.648656873158677 %) -2.47%; (Thailand/16681/1984, Concentration 198.0 uM, Number of replicates 2.0, Standard deviation 3.7890463989356435 %) -2.09%.
As for `COc1ccc(F)cc1-c1ccccc1C(=O)Nc1cnn(C)c1`, the inhibition (Thailand/16681/1984, Concentration 49.5 uM, Number of replicates 2.0, Standard deviation 2.2581672831644526 %) was -4.25%; the inhibition (Thailand/16681/1984, Concentration 99.01 uM, Number of replicates 2.0, Standard deviation 1.9365380229757554 %) is -2.49%; the inhibition (Thailand/16681/1984, Concentration 198.0 uM, Number of replicates 2.0, Standard deviation 2.756548372009165 %) is -2.95%.
Take `Cn1cc(NC(=O)c2ccccc2C(F)(F)F)c(-c2ccc(CO)cc2)n1`: the inhibition was -4.04% (Thailand/16681/1984, Concentration 49.5 uM, Number of replicates 2.0, Standard deviation 2.3161186941047496 %); -2.8% (Thailand/16681/1984, Concentration 99.01 uM, Number of replicates 2.0, Standard deviation 3.5021876776391307 %); -3.05% (Thailand/16681/1984, Concentration 198.0 uM, Number of replicates 2.0, Standard deviation 4.667974048773386 %).
With `N#Cc1cccc(NC(=O)[C@@H](NC(=O)c2ccc(Oc3ccc(C(F)(F)F)cc3)cc2)c2ccc(OCc3ccccc3)cc2)c1`, the inhibition runs as follows: (Thailand/16681/1984, Concentration 49.5 uM, Number of replicates 2.0, Standard deviation 0.9263674997821656 %) -5.09%; (Thailand/16681/1984, Concentration 99.01 uM, Number of replicates 2.0, Standard deviation 0.4269393146330484 %) -4.04%; (Thailand/16681/1984, Concentration 198.0 uM, Number of replicates 2.0, Standard deviation 0.9636779131327375 %) -5.31%.
